Results from ChEMBL document CHEMBL3988442, “University of Dundee, Small-Polar-MMV Screening Library” (2021).
The whole screen tested about 66,000 compounds, of which about 960 (1.5%) showed an effect of 50% or more. Shown is part of a subset that was picked to be rich in strong results.

Test system: Trypanosoma brucei
Test: Trypanosoma brucei 72 hour study
Type: functional, organism-based
Parameters: scale not given: in the data most compounds retested in dose-response had high values

Structure (SMILES)	Percent Effect (30.3 µM, […]) [%]	Percent Effect (30 µM, 30.03 µM) [%]
COCCn1cc(NC(=O)NCC(C)N2CCOCC2)cn1 (stereo not given)	-22.83	–
Cl.Cl.O=C(NCc1cncc2c1CCN(C1CCOC1)C2)c1ccco1 (stereo not given)	-14.18	–
Cc1ccccc1-n1ncc(C(C)N)c1C (stereo not given)	-16.93	–
CC(c1cn2ncsc2n1)N1Cc2ncccc2C1=O (stereo not given)	6.941	–
COc1cc(CNC(C)c2ccc(F)c(F)c2)cc2c1OCCO2.O=C(O)C(=O)O (stereo not given)	100.7	–
CO[C@H]1C[C@@H]2CN(C(=O)Cc3ccc(C)s3)C[C@@H]2C1	15.04	–
CN1CCN(Cc2cnc3n2CCN(Cc2cccnc2)CC3)CC1.O=C(O)C(F)(F)F.O=C(O)C(F)(F)F.O=C(O)C(F)(F)F	-39.08	–
CN1CCCC[C@@H]2[C@H]1[C@@H](c1ccccc1)CCN2S(=O)(=O)N1CCCC1	98.76	–
Cl.Cn1cc(CN(Cc2ccccc2)Cc2ccccn2)cn1	-17.42	–
Cc1ccc(CN(CCCn2ccnc2)Cc2cnc(N(C)C)nc2)s1.O=C(O)CC(O)(CC(=O)O)C(=O)O	-19.58	–
Cc1nc(C)c(S(=O)(=O)NC(=O)c2ccoc2)s1	–	-10.98
CN(c1ncc(C(=O)NCc2ccccc2)c(N)n1)C1CCCCC1	91.96	–
C1CC(NCC2CC2)CN(Cc2noc(C3CC3)n2)C1 (stereo not given)	-4.666	–
CCc1nc(C)cc(N2CCCC(C(=O)c3ccc(OC)cc3C)C2)n1 (stereo not given)	68.93	–
CC(C)C(=O)N1CC[C@H]2N(C)CC[C@@]2(C(=O)Nc2cccnc2)CC1.O=C(O)C(F)(F)F.O=C(O)C(F)(F)F	-93.75	–
O=C(O)c1cc(-c2ccn(CC3CC3)n2)n2ccccc12	-1.96	–
O=C(O)C(F)(F)F.O=C(c1cnccn1)N1CCCC2(CCN(Cc3ccsc3)CC2)C1	-8.407	–
CC(C)CN1CCc2c(CN(C)Cc3ccco3)cncc2C1.Cl.Cl.Cl	-2.843	–
Nc1cc(-c2c[nH]nc2C2CCN(C(=O)C3CCCC3)C2)ccn1 (stereo not given)	38.23	–
NC(=O)NCC1CCCCN1C(=O)c1cccc(Cl)c1 (stereo not given)	-13.75	–
CC(C)c1cc(C2CCN(C(=O)Cn3cnc4ccccc43)CC2)[nH]n1	–	-44.45
O=C(O)c1cc(-c2ccc3c(c2)OCO3)cc(S(=O)(=O)NC2CC2)c1	–	-10.73
COc1cccc(C2CCCN2Cc2nnnn2C2CC2)c1 (stereo not given)	–	7.439
O=C(NCc1cccs1)[C@H]1CC[C@@H]2[C@@H](CCN2C2CCC2)O1.O=C(O)C(F)(F)F	–	-12.3
COc1cccc(N2CCN(CC(O)c3cc(C)sc3C)CC2)c1 (stereo not given)	80.96	–
